Results: PubChem BioAssay AID1259415 (National Center for Advancing Translational Sciences (NCATS), 2018)
Hit rate of the full screen: of about 410,000 compounds, about 18,000 (4.4%) were called active. Roughly 7% stayed inconclusive and do not appear here. Many of the other results were omitted from the sample, so actives are more common in it than they were. A number with no mark means an inactive call. No stated cut-off is given here; in the data, active means activity change below about -60%; inconclusive means no clear call, values can overlap the other calls; inactive means above about -39%.

test: qHTS Assay for inhibitors of the human cytomegalovirus (HCMV); conditions: HFF cells, HCMV-luciferase reporter, 72 h; at 57.5 µM; stronger effect = lower value
Outline: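 After 16 h attachment at 37C, HFF cells received test compound and HCMV-luciferase (1 PFU/cell); reporter luminescence read 72 h later, data normalized against buffer-only and known inhibitor Salinomycin.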
On the % scale 0 is the no-effect control and ±100 the full control effect.

First: CCOC(=O)N1CCC(NC(=O)C(NS(=O)(=O)c2ccc3c(c2)CCN3C(=O)CC)C(C)C)CC1 (centres undefined)
Second: CCOC(=O)C1CCN(C(=O)CSc2c3c(nc4ccc(Cl)cc24)CCCC3)CC1
The activity change, negative = inhibition of the first is lower: 1.92% for the first, 92.3% for the second.

First: COc1cccc2c1cc1c(=O)n(CC(=O)N3CCN(c4ccccc4)CC3)nc(C)n12
Second: Cc1ccc(OCC(=O)N2CCN(C(=O)c3cccnc3)CC2)cc1
The activity change, negative = inhibition of the first is higher: 3.76% for the first, -12.6% for the second.

First: O=C(Cn1ncc2c3ccccc3n(Cc3ccccc3)c2c1=O)NC1CCCCCC1
Second: COc1ccc(OC)c(CNC(=O)c2c3c(nc4ccccc24)C(=O)N(C2CCCCC2)C3)c1
The activity change, negative = inhibition of the first is lower: 12.7% for the first, 18.7% for the second.

Compared with Cc1scc(C(=O)NNC(=S)NCC(C)C)c1C, CC(C)CNC(=S)NNC(=O)c1ccccc1OC(F)F is higher in activity change, negative = inhibition: -1.28% for the first, 2.34% for the second.

Compared with CCn1c(=O)c2cc(C(=O)Nc3cccc(C(C)=O)c3)sc2c2ccccc21, CCOc1cccc(NC(=O)c2ccc(F)c(S(=O)(=O)N(CC)c3cccc(C)c3)c2)c1 is lower in activity change, negative = inhibition: 8.05% for the first, -33.3% for the second.

Going from Cc1ccc(C(C)C)cc1OCCN1CCCC1 to Cc1ccc(OCCCCN2CCCCC2)c(Br)c1, the activity change, negative = inhibition falls from 2.84% to -23.7%.

Going from CC(=O)N1CCc2ccc(N)cc21 to CCOC(=O)c1c(-c2cccc(N)c2)cn2ccccc12, the activity change, negative = inhibition rises from -18% to 17.2%.

Going from COc1cc(NC(=O)c2cc3ccc4cccnc4c3[nH]2)cc(OC)c1OC to CCOC(=O)c1[nH]cnc1C(=O)Nc1ccccc1C, the activity change, negative = inhibition falls from 65% to -21.4%.

First: CCOc1ccc(Nc2nc3c(S(=O)(=O)c4cccc(Cl)c4)nnn3c3ccsc23)cc1
Second: COc1ccc(S(=O)(=O)N(C)C[C@H]2Oc3ccc(NS(=O)(=O)c4cccs4)cc3CC(=O)N([C@H](C)CO)C[C@H]2C)cc1
The activity change, negative = inhibition of the first is higher: 16.8% for the first, 8.23% for the second.

First: C[C@H](CO)N1C[C@H](C)[C@H](CN(C)CC2CC2)Oc2ccc(NC(=O)CCN3CCOCC3)cc2C1=O
Second: O=C(CCN1CCc2ccccc2C(O)(c2ccccc2)C1)c1ccc2c(c1)OCCO2 (centres undefined)
The activity change, negative = inhibition of the first is lower: -26.7% for the first, 25.7% for the second.

Compared with O=C(c1cccc(Cl)c1)N1CCN(CCc2ccncc2)CC1, O=C(CCn1ccc2cc(S(=O)(=O)N3CCCC3)ccc21)NCc1cccc(Cl)c1 is lower in activity change, negative = inhibition: 14.9% for the first, -10.7% for the second.

First: Fc1ccc(Nc2nnns2)cc1
Second: Cc1nn(Cc2ccc(F)cc2)c(C)c1NC(=O)c1cc(CC(C)C)on1
The activity change, negative = inhibition of the first is higher: 21.3% for the first, -39% for the second.

Compared with O=C(COc1ccccc1)OCc1cc(=O)n2nc(-c3cccs3)sc2n1, O=C(Cn1ncn2nc(-c3cccs3)cc2c1=O)NCc1cccc(Br)c1 is lower in activity change, negative = inhibition: 24.1% for the first, 12.3% for the second.

First: CCc1ccccc1NC(=O)c1ccc(F)c(S(=O)(=O)NC2CCCCCC2)c1
Second: CCC[C@H]1[C@@H](NS(=O)(=O)c2ccc(F)cc2)CC[C@@]23CCCN2C(=O)CCC[C@@H]13
The activity change, negative = inhibition of the first is higher: 27% for the first, -4.65% for the second.

First: O=C(CSc1nnc(-c2ccccc2F)o1)Nc1cccc(C(F)(F)F)c1
Second: O=S(=O)(Nc1ccc2nc(-c3ccco3)[nH]c2c1)c1ccccc1
The activity change, negative = inhibition of the first is higher: 98.3% for the first, 16.8% for the second.

First: CCCOc1cccc(C(=O)NCCCNC(=O)c2cccnc2)c1
Second: CCCSc1ncc(Cl)c(C(=O)Nc2sc3c(c2C(=O)NCCOC)CCCC3)n1
The activity change, negative = inhibition of the first is higher: -8.85% for the first, -24% for the second.

Going from CCOC(=O)c1c(C2CC2)csc1NC(=O)CSCc1c(C)noc1C to COCCCNC(=O)/C(C#N)=C/c1c(N2CCCCCC2)nc2ccccn2c1=O, the activity change, negative = inhibition falls from 42.9% to -37.9%.

Going from Oc1c(C(c2ccccc2Cl)N2CCOCC2)sc2nc(-c3ccco3)nn12 (centres undefined) to O=[N+]([O-])c1ccc(N/N=C2/CCCCC2c2ccccn2)c([N+](=O)[O-])c1 (centres undefined), the activity change, negative = inhibition rises from -16.1% to 4.73%.

In the case of Cc1scc(C(=O)NNC(=S)NCc2ccccc2)c1C, the activity change, negative = inhibition is reported as -63.5% (active).
For Cc1ccc(C(C)(C)C)c(OCCCCN2CCCC2)c1, the activity change, negative = inhibition was -65.6% (active).
With C[C@H]1CN([C@@H](C)CO)C(=O)Cc2cc(NS(C)(=O)=O)ccc2O[C@@H]1CN(C)CC1CC1 the activity change, negative = inhibition was -70.1% (active).
With Cc1cccc(NC(=O)c2ccc(F)c(S(=O)(=O)N(C)C3CCCCC3)c2)c1 the activity change, negative = inhibition was -81.6% (active).
For CCCCCCOc1ccc(OC(=O)c2cccnc2)cc1, the activity change, negative = inhibition was -79.3% (active).
With CCOC(=O)c1c(-c2cccc(C)c2)csc1NC(=O)c1c(-c2ccccc2)noc1C the activity change, negative = inhibition was -94% (active).
With CCCS(=O)(=O)c1ncc(Cl)c(C(=O)Nc2scc(-c3ccccc3)c2C(=O)OCC)n1 the activity change, negative = inhibition was -98.8% (active).
With O=[N+]([O-])c1ccc2nc(-c3ccccn3)[nH]c2c1 the activity change, negative = inhibition was -79.3% (active).
